# Measured values published in PMC8384837, “Expanding the binding specificity for RNA recognition by a PUF domain”.
# What was measured:
# Assay in all cases: yeast three-hybrid, YBZ-1, SC-Leu-His + 0.5 mM 3-AT, 4 days
# Details in all cases: tags: N-Gal4 AD-HA kept; label: inside an RPR1-promoter hybrid RNA with tandem MS2 sites; ssRNA
# PUM1 PUF domain R5-RQH = PUM1 PUF domain R5-RQH (Homo sapiens, UniProt Q14671 828-1176, C1007R;R1008Q;Q1011H)
# Summary of the method: (§1)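 The interaction score is the logarithmic change in variant frequency from input to selection. It uses log2, with a pseudocount of 1 for absent variants, and frequencies came from PCR-amplified, Illumina-sequenced repeat regions. The libraries were Pumilio-1 PUF domains randomized at the three base-contacting residues per repeat, co-expressed with matching RNA elements in strain YBZ-1 (LexA–MS2 coat fusion, HIS3 reporter). Plating lasted four days on SC-Leu (input) or SC-Leu-His + 0.5 mM 3-AT (selection).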
# PUM1 PUF domain R5-DFD = PUM1 PUF domain R5-DFD (Homo sapiens, UniProt Q14671 828-1176, C1007D;R1008F;Q1011D)
# Chain of PUM1 PUF domain R5-DFD (Q14671 828-1176 C1007D/R1008F/Q1011D): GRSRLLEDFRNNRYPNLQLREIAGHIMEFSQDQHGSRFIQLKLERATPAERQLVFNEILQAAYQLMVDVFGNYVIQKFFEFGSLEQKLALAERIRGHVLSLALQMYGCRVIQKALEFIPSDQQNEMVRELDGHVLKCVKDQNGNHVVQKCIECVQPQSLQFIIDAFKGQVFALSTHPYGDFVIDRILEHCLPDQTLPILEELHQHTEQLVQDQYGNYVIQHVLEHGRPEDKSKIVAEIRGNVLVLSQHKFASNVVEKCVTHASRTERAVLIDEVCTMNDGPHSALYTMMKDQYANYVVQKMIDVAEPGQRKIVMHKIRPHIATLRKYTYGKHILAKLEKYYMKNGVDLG
# Summary of the method: as §1
# PUM1 PUF domain R5-GHG = PUM1 PUF domain R5-GHG (Homo sapiens, UniProt Q14671 828-1176, C1007G;R1008H;Q1011G)
# Chain of PUM1 PUF domain R5-GHG (Q14671 828-1176 C1007G/R1008H/Q1011G): as the sequence (Q14671 828-1176 C1007D/R1008F/Q1011D) above, with D180G, F181H, D184G counted along it
# Summary of the method: as §1
# PUM1 PUF domain R4-NNV = PUM1 PUF domain R4-NNV (Homo sapiens, UniProt Q14671 828-1176, H972N;Q975V)
# Chain of PUM1 PUF domain R4-NNV (Q14671 828-1176 H972N/Q975V): as the sequence (Q14671 828-1176 C1007D/R1008F/Q1011D) above, with H145N, Q148V, D180C, F181R, D184Q counted along it
# Summary of the method: as §1
# PUM1 PUF domain R4-PYC = PUM1 PUF domain R4-PYC (Homo sapiens, UniProt Q14671 828-1176, N971P;H972Y;Q975C)
# Chain of PUM1 PUF domain R4-PYC (Q14671 828-1176 N971P/H972Y/Q975C): as the sequence (Q14671 828-1176 C1007D/R1008F/Q1011D) above, with N144P, H145Y, Q148C, D180C, F181R, D184Q counted along it
# Summary of the method: as §1
# PUM1 PUF domain R4-VPG = PUM1 PUF domain R4-VPG (Homo sapiens, UniProt Q14671 828-1176, N971V;H972P;Q975G)
# Chain of PUM1 PUF domain R4-VPG (Q14671 828-1176 N971V/H972P/Q975G): as the sequence (Q14671 828-1176 C1007D/R1008F/Q1011D) above, with N144V, H145P, Q148G, D180C, F181R, D184Q counted along it
# Summary of the method: as §1
# PUM1 PUF domain R4-GRC = PUM1 PUF domain R4-GRC (Homo sapiens, UniProt Q14671 828-1176, N971G;H972R;Q975C)
# Chain of PUM1 PUF domain R4-GRC (Q14671 828-1176 N971G/H972R/Q975C): as the sequence (Q14671 828-1176 C1007D/R1008F/Q1011D) above, with N144G, H145R, Q148C, D180C, F181R, D184Q counted along it
# Summary of the method: as §1
# PUM1 PUF domain R3-FRL = PUM1 PUF domain R3-FRL (Homo sapiens, UniProt Q14671 828-1176, C935F;Q939L)
# Chain of PUM1 PUF domain R3-FRL (Q14671 828-1176 C935F/Q939L): as the sequence (Q14671 828-1176 C1007D/R1008F/Q1011D) above, with C108F, Q112L, D180C, F181R, D184Q counted along it
# Summary of the method: as §1
# PUM1 PUF domain R7-RPE = PUM1 PUF domain R7-RPE (Homo sapiens, UniProt Q14671 828-1176, S1079R;N1080P)
# Chain of PUM1 PUF domain R7-RPE (Q14671 828-1176 S1079R/N1080P): as the sequence (Q14671 828-1176 C1007D/R1008F/Q1011D) above, with D180C, F181R, D184Q, S252R, N253P counted along it
# Summary of the method: as §1
# PUM1 PUF domain R5-THV = PUM1 PUF domain R5-THV (Homo sapiens, UniProt Q14671 828-1176, C1007T;R1008H;Q1011V)
# Chain of PUM1 PUF domain R5-THV (Q14671 828-1176 C1007T/R1008H/Q1011V): as the sequence (Q14671 828-1176 C1007D/R1008F/Q1011D) above, with D180T, F181H, D184V counted along it
# Summary of the method: as §1
# PUM1 PUF domain R5-GRF = PUM1 PUF domain R5-GRF (Homo sapiens, UniProt Q14671 828-1176, C1007G;Q1011F)
# Chain of PUM1 PUF domain R5-GRF (Q14671 828-1176 C1007G/Q1011F): as the sequence (Q14671 828-1176 C1007D/R1008F/Q1011D) above, with D180G, F181R, D184F counted along it
# Summary of the method: as §1
# PUM1 PUF domain R5-TRH = PUM1 PUF domain R5-TRH (Homo sapiens, UniProt Q14671 828-1176, C1007T;Q1011H)
# Chain of PUM1 PUF domain R5-TRH (Q14671 828-1176 C1007T/Q1011H): as the sequence (Q14671 828-1176 C1007D/R1008F/Q1011D) above, with D180T, F181R, D184H counted along it
# Summary of the method: as §1
# PUM1 PUF domain R5-GRA = PUM1 PUF domain R5-GRA (Homo sapiens, UniProt Q14671 828-1176, C1007G;Q1011A)
# Chain of PUM1 PUF domain R5-GRA (Q14671 828-1176 C1007G/Q1011A): as the sequence (Q14671 828-1176 C1007D/R1008F/Q1011D) above, with D180G, F181R, D184A counted along it
# Summary of the method: as §1
# PUM1 PUF domain R8-RWS = PUM1 PUF domain R8-RWS (Homo sapiens, UniProt Q14671 828-1176, N1122R;Y1123W;Q1126S)
# Chain of PUM1 PUF domain R8-RWS (Q14671 828-1176 N1122R/Y1123W/Q1126S): as the sequence (Q14671 828-1176 C1007D/R1008F/Q1011D) above, with D180C, F181R, D184Q, N295R, Y296W, Q299S counted along it
# Summary of the method: as §1
# PUM1 PUF domain R3-THF = PUM1 PUF domain R3-THF (Homo sapiens, UniProt Q14671 828-1176, C935T;R936H;Q939F)
# Chain of PUM1 PUF domain R3-THF (Q14671 828-1176 C935T/R936H/Q939F): as the sequence (Q14671 828-1176 C1007D/R1008F/Q1011D) above, with C108T, R109H, Q112F, D180C, F181R, D184Q counted along it
# Summary of the method: as §1
# PUM1 PUF domain R8-KFN = PUM1 PUF domain R8-KFN (Homo sapiens, UniProt Q14671 828-1176, N1122K;Y1123F;Q1126N)
# Chain of PUM1 PUF domain R8-KFN (Q14671 828-1176 N1122K/Y1123F/Q1126N): as the sequence (Q14671 828-1176 C1007D/R1008F/Q1011D) above, with D180C, F181R, D184Q, N295K, Y296F, Q299N counted along it
# Summary of the method: as §1
# PUM1 PUF domain R8-GHK = PUM1 PUF domain R8-GHK (Homo sapiens, UniProt Q14671 828-1176, N1122G;Y1123H;Q1126K)
# Chain of PUM1 PUF domain R8-GHK (Q14671 828-1176 N1122G/Y1123H/Q1126K): as the sequence (Q14671 828-1176 C1007D/R1008F/Q1011D) above, with D180C, F181R, D184Q, N295G, Y296H, Q299K counted along it
# Summary of the method: as §1
# PUM1 PUF domain R8-RFF = PUM1 PUF domain R8-RFF (Homo sapiens, UniProt Q14671 828-1176, N1122R;Y1123F;Q1126F)
# Chain of PUM1 PUF domain R8-RFF (Q14671 828-1176 N1122R/Y1123F/Q1126F): as the sequence (Q14671 828-1176 C1007D/R1008F/Q1011D) above, with D180C, F181R, D184Q, N295R, Y296F, Q299F counted along it
# Summary of the method: as §1
# PUM1 PUF domain R8-KKG = PUM1 PUF domain R8-KKG (Homo sapiens, UniProt Q14671 828-1176, N1122K;Y1123K;Q1126G)
# Chain of PUM1 PUF domain R8-KKG (Q14671 828-1176 N1122K/Y1123K/Q1126G): as the sequence (Q14671 828-1176 C1007D/R1008F/Q1011D) above, with D180C, F181R, D184Q, N295K, Y296K, Q299G counted along it
# Summary of the method: as §1
# PUM1 PUF domain R3-APK = PUM1 PUF domain R3-APK (Homo sapiens, UniProt Q14671 828-1176, C935A;R936P;Q939K)
# Chain of PUM1 PUF domain R3-APK (Q14671 828-1176 C935A/R936P/Q939K): as the sequence (Q14671 828-1176 C1007D/R1008F/Q1011D) above, with C108A, R109P, Q112K, D180C, F181R, D184Q counted along it
# Summary of the method: as §1
# Chain of PUM1 PUF domain R5-RQH (Q14671 828-1176 C1007R/R1008Q/Q1011H): as the sequence (Q14671 828-1176 C1007D/R1008F/Q1011D) above, with D180R, F181Q, D184H counted along it
sequence,measurement,setting,value
GGCUAGAACUAGUGGAUCCCCCGGCGCCCGGCGGCUCGAGCCCGGGUAAGUGUCAAUAGUCUGCAUGCCGCCGGGCGCCAUGCCUGCAGGUCGACUCUAGAAAACAUG,binding signal,PUM1 PUF domain R5-RQH,3.64 log2 enrichment (interaction score)
same,binding signal,PUM1 PUF domain R5-DFD,2.82 log2 enrichment (interaction score)
same,binding signal,PUM1 PUF domain R5-GHG,2.77 log2 enrichment (interaction score)
GGCUAGAACUAGUGGAUCCCCCGGCGCCCGGCGGCUCGAGCCCGGGUAAGUGUACAUAGUCUGCAUGCCGCCGGGCGCCAUGCCUGCAGGUCGACUCUAGAAAACAUG,binding signal,PUM1 PUF domain R4-NNV,2.48 log2 enrichment (interaction score)
same,binding signal,PUM1 PUF domain R4-PYC,6.68 log2 enrichment (interaction score)
same,binding signal,PUM1 PUF domain R4-VPG,2.82 log2 enrichment (interaction score)
same,binding signal,PUM1 PUF domain R4-GRC,0.93 log2 enrichment (interaction score)
GGCUAGAACUAGUGGAUCCCCCGGCGCCCGGCGGCUCGAGCCCGGGUAAGUGUAAGUAGUCUGCAUGCCGCCGGGCGCCAUGCCUGCAGGUCGACUCUAGAAAACAUG,binding signal,PUM1 PUF domain R3-FRL,4.24 log2 enrichment (interaction score)
GGCUAGAACUAGUGGAUCCCCCGGCGCCCGGCGGCUCGAGCCCGGGUAAGUUUAAAUAGUCUGCAUGCCGCCGGGCGCCAUGCCUGCAGGUCGACUCUAGAAAACAUG,binding signal,PUM1 PUF domain R7-RPE,3.87 log2 enrichment (interaction score)
GGCUAGAACUAGUGGAUCCCCCGGCGCCCGGCGGCUCGAGCCCGGGUAAGUGUUAAUAGUCUGCAUGCCGCCGGGCGCCAUGCCUGCAGGUCGACUCUAGAAAACAUG,binding signal,PUM1 PUF domain R5-THV,3.33 log2 enrichment (interaction score)
same,binding signal,PUM1 PUF domain R5-GRF,3.3 log2 enrichment (interaction score)
same,binding signal,PUM1 PUF domain R5-TRH,4.41 log2 enrichment (interaction score)
same,binding signal,PUM1 PUF domain R5-GRA,2.93 log2 enrichment (interaction score)
GGCUAGAACUAGUGGAUCCCCCGGCGCCCGGCGGCUCGAGCCCGGGUAAGUGUAAAUAGUCUGCAUGCCGCCGGGCGCCAUGCCUGCAGGUCGACUCUAGAAAACAUG,binding signal,PUM1 PUF domain R8-RWS,4.8 log2 enrichment (interaction score)
same,binding signal,PUM1 PUF domain R3-THF,3.81 log2 enrichment (interaction score)
same,binding signal,PUM1 PUF domain R4-NNV,1.31 log2 enrichment (interaction score)
same,binding signal,PUM1 PUF domain R4-PYC,7.66 log2 enrichment (interaction score)
same,binding signal,PUM1 PUF domain R4-VPG,3.14 log2 enrichment (interaction score)
same,binding signal,PUM1 PUF domain R4-GRC,4.62 log2 enrichment (interaction score)
same,binding signal,PUM1 PUF domain R5-GRF,1.75 log2 enrichment (interaction score)
same,binding signal,PUM1 PUF domain R5-DFD,3.03 log2 enrichment (interaction score)
same,binding signal,PUM1 PUF domain R8-KFN,2.9 log2 enrichment (interaction score)
same,binding signal,PUM1 PUF domain R5-TRH,5.68 log2 enrichment (interaction score)
same,binding signal,PUM1 PUF domain R5-GHG,3.84 log2 enrichment (interaction score)
same,binding signal,PUM1 PUF domain R5-GRA,2.95 log2 enrichment (interaction score)
GGCUAGAACUAGUGGAUCCCCCGGCGCCCGGCGGCUCGAGCCCGGGUAAGCGUAAAUAGUCUGCAUGCCGCCGGGCGCCAUGCCUGCAGGUCGACUCUAGAAAACAUG,binding signal,PUM1 PUF domain R8-GHK,2.58 log2 enrichment (interaction score)
same,binding signal,PUM1 PUF domain R8-RWS,5.59 log2 enrichment (interaction score)
same,binding signal,PUM1 PUF domain R8-KFN,2.26 log2 enrichment (interaction score)
same,binding signal,PUM1 PUF domain R8-RFF,5.12 log2 enrichment (interaction score)
same,binding signal,PUM1 PUF domain R8-KKG,2.43 log2 enrichment (interaction score)
GGCUAGAACUAGUGGAUCCCCCGGCGCCCGGCGGCUCGAGCCCGGGUAAGUGUGAAUAGUCUGCAUGCCGCCGGGCGCCAUGCCUGCAGGUCGACUCUAGAAAACAUG,binding signal,PUM1 PUF domain R5-GRA,1.36 log2 enrichment (interaction score)
GGCUAGAACUAGUGGAUCCCCCGGCGCCCGGCGGCUCGAGCCCGGGUAAGUGUAAUUAGUCUGCAUGCCGCCGGGCGCCAUGCCUGCAGGUCGACUCUAGAAAACAUG,binding signal,PUM1 PUF domain R3-APK,4.11 log2 enrichment (interaction score)
GGCUAGAACUAGUGGAUCCCCCGGCGCCCGGCGGCUCGAGCCCGGGUAAGUGUAUAUAGUCUGCAUGCCGCCGGGCGCCAUGCCUGCAGGUCGACUCUAGAAAACAUG,binding signal,PUM1 PUF domain R4-NNV,3.42 log2 enrichment (interaction score)
same,binding signal,PUM1 PUF domain R4-PYC,7.49 log2 enrichment (interaction score)
same,binding signal,PUM1 PUF domain R4-VPG,2.52 log2 enrichment (interaction score)
same,binding signal,PUM1 PUF domain R4-GRC,2.46 log2 enrichment (interaction score)
